# PLK1 PBD inh: blocks phosphopeptide binding to human PLK1 polo-box domain; P53350; Plk1 PBD binding of FITC phosphopeptide, fluorescence polarization; Potency, µM, most hits filed as inhibitors; actives 2.8% (n = 360,000); AID 720504; note: series mostly up to about 57 µM; nearly all actives have a fitted effect of over 65% in size
# CCT modulator: modulators of cytosolic chaperonin (CCT/TRiC) activity; purified chaperonin ATPase assay, HTRF ADP detection, 30 min; actives 0.3% (n = 360,000); activity change, % (no concentration beside the values), hits read low; in the data active = activity change below about -30%
#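 Enzyme 40 or 20 nM (batch-dependent) in Tris pH 7.4/KCl/MgCl2/DTT; cpd 76 uM single point; ATP 10 uM; 30 min 37 °C; Transcreener ADP HTRF detection, 30 min RT; ratio 665/615.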
# G9a inh: G9a (human) methyltransferase inhibition. G9a H3K9 monomethylation, AlphaScreen, 2 h. Potency, µM (titrated, usually from 102 µM), usual class: inhibitors. actives 8.8% (n = 350,000). AID 504332; note: nearly all actives have a fitted effect of over 75% in size
# Target sequence (Q96KQ7 913-1193 limits assumed): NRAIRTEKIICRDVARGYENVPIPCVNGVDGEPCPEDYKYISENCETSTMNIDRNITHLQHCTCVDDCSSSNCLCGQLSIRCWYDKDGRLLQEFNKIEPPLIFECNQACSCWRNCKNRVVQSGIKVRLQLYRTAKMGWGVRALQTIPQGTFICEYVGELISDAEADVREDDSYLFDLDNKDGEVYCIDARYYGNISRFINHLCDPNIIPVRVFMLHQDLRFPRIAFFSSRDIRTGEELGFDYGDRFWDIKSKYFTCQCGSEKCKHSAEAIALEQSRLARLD
#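 Chemiluminescent proximity detection of H3K9 monomethylation, read after 10 min bead incubation in the dark. Reaction: 20 nM G9a, 500 nM biotin-H3K9 peptide, 20 uM SAM cofactor, 2 h, room temperature, following 15 min enzyme-compound preincubation.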
# VDR inhibitor: vitamin D3 receptor (human) inhibition; AID 504847; P11473; Potency, µM, usual class: inhibitors; actives 0.93% (n = 400,000); VDR-SRC2-3 peptide fluorescence polarization, 2 h
# Target sequence (P11473 whole entry, looked up): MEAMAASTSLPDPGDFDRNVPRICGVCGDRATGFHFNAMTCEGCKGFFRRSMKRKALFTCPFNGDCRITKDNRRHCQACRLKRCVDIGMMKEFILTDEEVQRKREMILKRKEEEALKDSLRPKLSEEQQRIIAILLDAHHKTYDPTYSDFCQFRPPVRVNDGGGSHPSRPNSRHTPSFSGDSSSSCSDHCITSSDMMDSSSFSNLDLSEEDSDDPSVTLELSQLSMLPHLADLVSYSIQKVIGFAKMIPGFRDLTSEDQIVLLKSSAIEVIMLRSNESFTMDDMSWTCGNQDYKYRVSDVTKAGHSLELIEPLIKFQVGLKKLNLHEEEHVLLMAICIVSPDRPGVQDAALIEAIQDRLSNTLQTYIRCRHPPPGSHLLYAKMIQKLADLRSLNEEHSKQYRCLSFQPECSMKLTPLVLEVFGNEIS
#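 After 23 nl compound addition and a short centrifugation, plates sat for 2 hours at ambient temperature; polarization of fluorescence then indicated loss of VDR binding to peptide SRC2-3.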
# Sfp inh: blocks B. subtilis Sfp PPTase activity; AID 1490; Q9F4F7; actives 3.5% (n = 310,000); Biochemical Sfp PPTase activity, qHTS; Potency, µM, most hits filed as inhibitors;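 note: the enzyme is Sfp with the accession as filed and its product quenches rhodamine fluorescence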
#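 Step 1, compound plus 15 nM Sfp-PPTase, 15 min, room temperature. Step 2, add rhodamine-CoA (5 uM) and BHQ-2-YbbR (12.5 uM). Step 3, read 525/598 nm fluorescence at 0 and 30 min.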
# MmCpn inh: inhibitors of Methanococcus maripaludis chaperonin TRiC (MmCpn). purified Mm-Cpn ATPase, ADP Transcreener TR-FRET. Potency, µM (highest dose often 76.9 µM), usual class: inhibitors. actives 0.031% (n = 330,000); note: nearly all actives have a fitted effect of over 80% in size
#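 Eu-cryptate anti-ADP/ADP-d2 competition gives a ratio inversely related to ADP. Enzyme at 25 nM was pre-exposed to compound for 10 min, then given 10 uM ATP for 30 min, 37°C throughout.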
# A number is an active result; - = inactive; ? = inconclusive; . = no result shown; [ ] = another dose, or the depositor's remark. Only some compounds are listed: those with a hit (about 10% of all), similar ones and a draw of the others. Unless noted, calls come from the whole dose curve; as a rule, active = well fitted curve in the direction sought with a large enough effect; inconclusive = small, poorly fitted or top-dose-only effect, or another doubt; inactive = no such curve, though single readings can be large; an effect the other way counts as inactive or inconclusive.
SMILES,PLK1 PBD inh,CCT modulator,G9a inh,VDR inhibitor,Sfp inh,MmCpn inh
COc1ccc2c(c1)O[C@H](c1ccc3c(c1)OCO3)[C@@H](OC(=O)Nc1ccc(C)c(Br)c1)C2=O,.,.,.,-,-,.
CCN(CC)C(=O)c1c(NC(=O)c2ccccc2)sc(C)c1C,-,-,-,-,-,?
Cc1cc(C)cc(NC(=O)c2c(C)oc3nc(C)nc(N4CCCC4)c23)c1,.,.,-,-,.,.
COc1ccc(CNC(=O)C(=O)Nc2c3c(nn2-c2ccccc2)CSC3)cc1,.,.,-,-,.,.
COc1ccc(-n2cc(C(=O)Nc3ccccc3C#N)c3ccccc3c2=O)cc1,.,.,-,-,.,.
O=S1(=O)C=C(Sc2nc3ccccc3s2)c2ccccc21,2.7µM,-,?,13µM,50µM,-
Fc1ccc(Nc2ncnc3ccc(-c4ccoc4)cc23)cc1,.,.,-[0.501 µM],39.8µM,-,.
CCOc1ccc(N2CC(c3nc4ccccc4n3CCCOc3ccccc3OC)CC2=O)cc1 (configuration not stated),.,.,-,-,.,.
CCn1cnc2cc(NCc3ccncc3)ccc21,-,-,?,-,-,-
Cc1cc(CN(C)C(=O)CC2C(=O)NCCN2Cc2c(F)cccc2Cl)n[nH]1 (configuration not stated),-,-,39.8µM,-,50.1µM,-
N#Cc1c2n(c(=S)n(-c3ccccn3)c1=O)CCCCC2,-,-,22.4µM,-,-,-
CCS(=O)(=O)N1CCc2cc(C(=O)N3CCN(c4ccccc4)CC3)ccc21,.,.,-,-,.,.
NC(=O)c1sc2nc3c(c(-c4ccc(Cl)cc4)c2c1N)CCCC3,-,-,11µM,-,-,-
Cc1ccc(C)c(NC(=O)c2cnc3sc(N4CCOCC4)nn3c2=O)c1,.,.,-,-,.,.
O=CN1CCc2c([nH]c3ccccc23)C1c1cccc2cccnc12 (configuration not stated),.,.,.,?,-,.
COc1cccc2sc(Nc3nnc(-c4ccccc4Cl)o3)nc12,-,-,-,-,-,-
O=C(CSc1nc(=O)n(Cc2ccco2)c2c1CCC2)NCc1ccc(F)cc1,.,.,-,-,.,.
O=C(NCc1ccco1)C1CC(=O)N(c2ccc(O)cc2)C1 (configuration not stated),3.36µM,-,-[12.7 µM],-,-,-
CC(C)=NNc1nc2c(c(=O)[nH]c(=O)n2C)n1CCCc1ccccc1,-,-,-[2.33 µM],-,-,-
CCC(C(=O)Nc1ccccc1C(=O)N1CCCC1)N1C(=O)c2ccccc2C1=O (configuration not stated),-,-,-[12.7 µM],-,-,-
COc1cccc(N(CC(=O)N2CCN(c3ccccc3OC)CC2)S(C)(=O)=O)c1,-,-,79.4µM,-,-,-
COc1ccccc1/C=C/C=N/n1c(-c2cc(-c3ccccc3)n[nH]2)n[nH]c1=S,-,-,?,-,-,-
Cc1cccc(-n2c(C)nc3cc(C(=O)N4CCOCC4)ccc32)c1,26.7µM,-,-,?,-,-
COc1cc(CN2CCN(c3ccccc3C)CC2)cc([N+](=O)[O-])c1O,-,-,79µM,-,-,?
O=C(CSc1nc2ccccc2c(=O)n1Cc1ccco1)N1CCN(c2ccccc2)CC1,-,-,14µM,-,?,-
SMILES,PLK1 PBD inh,CCT modulator,G9a inh,VDR inhibitor,Sfp inh,MmCpn inh
Cc1ccc2c(c1)cc(C(=O)Nc1ccc(F)cc1F)n2C,.,.,-,-,.,.
Cc1ccc(C2c3[nH]c4ccccc4c3CCN2C(=O)CCc2ccccc2)cc1 (configuration not stated),.,.,-,-,.,.
CC1=C(C(=O)Nc2ccccc2F)C(c2cccs2)C2=C(CCCC2=O)N1 (configuration not stated),24µM,-,-,?,-,-
Cc1ccc(C(=O)O/N=C(\N)c2ccccn2)cc1,-,-,-,-,-,-
Cc1snc(SCC(=O)c2ccc(Cl)cc2)c1C#N,21µM,-,20µM,-,28µM,-
Cc1ccc(OCC(=O)Nc2ccc(N(C)C)cc2)cc1,-,-,8.9µM,-,-,-
N=C1/C(=C\c2coc3ccc(O)cc3c2=O)C(=O)N=C2SC=CN12,-,-,.,-,?,?
COc1cc(OC)cc(C(=O)NCC(=O)N2CC=C(c3ccccc3)CC2)c1,-,-,50µM,-,.,-
CCCCN(CCCC)S(=O)(=O)c1ccc2oc(C(=O)NCc3ccccc3)c(C)c2c1,.,.,-,-,.,.
O=C(CNC(=O)c1ccccc1F)NCCOc1ccccc1Cl,27µM,-,-[2.33 µM],-,-,-
Cc1ccc(CNC(=O)CCCCCn2c(=O)c3sccc3n(CC(=O)Nc3ccc(C)c(F)c3)c2=O)cc1,.,.,-,-,.,.
CCOC(=O)CSc1ccc2nnc(-c3cccnc3)n2n1,-,-,18µM,-,-,-
Cc1ccc(-c2csc(NS(=O)(=O)c3cccc(F)c3)n2)o1,24µM,-,.,?,.,-
Cc1ccc(NNC(N)=S)cc1Cl,-,-,?,79µM,13µM,-
CCN(CCCNC(=O)CN1N=C(c2ccccc2)CCC1=O)c1cccc(C)c1,.,.,14.1µM,-,.,.
Cc1sc2nc(SCC(=O)NCCO)n(C)c(=O)c2c1C,-,-,-,-,-,-
CCc1nc(SCC(=O)N2CCN(C(=O)c3ccco3)CC2)c2c3c(sc2n1)CCCC3,-,-,50µM,-,-,-
CCOC(=O)N1CCc2c(sc(NCc3ccc(N(C)C)cc3)c2C(=O)Nc2ccccc2OCC)C1,.,.,3.16µM,-,.,.
COc1ccc2c(c1)C(=O)[C@H](OC(=O)Nc1ccc(OC(F)F)cc1)[C@@H](c1ccc(OC)c(Br)c1)O2,.,.,.,-,-,.
CCCCC/C=C\C/C=C\CCCCCCCCCC(=O)NCCCC(=O)O,.,.,.,-,-,.
C=CCC(NCc1ccccc1)c1ccc(Cl)cc1 (configuration not stated),-,-,-,-,-,-
Cc1cc(C(=O)OCC(N)=O)c(C)n1-c1ccccc1,24µM,-,-,79µM,-,-
CC(C)CN1C(=O)/C(=C/c2ccco2)NC1=S,?,-,39.8µM,-,35.5µM,-
CC(C)(C)c1ccc(-c2nc3[nH]c(=O)cc(NC(=O)c4ccco4)n3n2)cc1,24µM,-,-,-,40µM,-
CCN1C(=O)[C@H]2[C@H]3[C@H](O)[C@H](O)C/C(=N/OC[C@@H](O)[C@H]4O[C@H]5OC(C)(C)O[C@H]5[C@@H]4O)[C@@H]3CC[C@@H]2C1=O,.,.,.,.,-,.
CC(=O)n1c(C=Nc2ccc(Cl)cc2)c(O)c2ccccc21,6.7µM,-,.,-,?,-
CCC(C)(C)n1nnnc1C(c1ccccn1)N1CCN(c2cccc(OC)c2)CC1 (configuration not stated),-,-,20µM,-,-,-
CC(=O)c1ccc(N2CCN(C(=O)c3cc(S(=O)(=O)N4CCCCCC4)cn3C)CC2)cc1,.,.,-,-,.,.

# Assay outcomes: PubChem BioAssay, National Center for Advancing Translational Sciences (NCATS)
